According to the supplement of paper PMC12645437, “Orthogonal IMiD-Degron Pairs Induce Selective Protein Degradation in Cells” (ACS Chemical Biology, 2025):
Over roughly 8,300 sequences, “log2 fold change of degron read counts, EGFP-low vs EGFP+ sorted cells (limma voom), compound-induced degradation” has its median near -1.1; the highest 2% begin near 3.2. This is one part of a sample in which the highest values are shown more often than they occur.

T1: CRBN, Q96SW2
T1 chain: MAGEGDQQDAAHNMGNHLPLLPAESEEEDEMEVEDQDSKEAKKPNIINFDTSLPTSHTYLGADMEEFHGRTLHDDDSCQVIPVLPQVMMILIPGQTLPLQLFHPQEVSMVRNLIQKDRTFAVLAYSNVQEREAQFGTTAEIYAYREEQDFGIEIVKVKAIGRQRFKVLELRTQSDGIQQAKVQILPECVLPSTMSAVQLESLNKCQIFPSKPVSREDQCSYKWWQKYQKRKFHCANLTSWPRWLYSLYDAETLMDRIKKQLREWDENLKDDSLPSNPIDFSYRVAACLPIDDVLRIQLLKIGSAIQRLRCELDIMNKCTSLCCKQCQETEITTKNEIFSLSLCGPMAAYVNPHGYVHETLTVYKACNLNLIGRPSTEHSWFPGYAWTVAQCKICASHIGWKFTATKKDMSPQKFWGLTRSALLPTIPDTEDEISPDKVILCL

B1: 46F_47E_49P_50Q_52G_53A_54P_55F_67L_, Q9UKT9 (peptide)
chain: FECPQCGAPFTQKGNLLRHIKL
B2: 46F_47M_49N_50Q_52G_53A_54K_55F_67L_, Q9UKT9 (peptide)
chain: FMCNQCGAKFTQKGNLLRHIKL
B3: 46L_47E_49E_50I_52G_53F_54G_55C_67L_, Q9UKT9 (peptide)
chain: LECEICGFGCTQKGNLLRHIKL
B4: 46F_47M_49D_50V_52G_53A_54Q_55F_67L_, Q9UKT9 (peptide)
chain: FMCDVCGAQFTQKGNLLRHIKL
B5: 46F_47H_49N_50I_52G_53A_54C_55F_67L_, Q9UKT9 (peptide)
chain: FHCNICGACFTQKGNLLRHIKL
B6: 46F_47G_49N_50Q_52G_53H_54W_55F_67L_, Q9UKT9 (peptide)
chain: FGCNQCGHWFTQKGNLLRHIKL
B7: 46F_47N_49P_50Q_52G_53A_54G_55F_67L_, Q9UKT9 (peptide)
chain: FNCPQCGAGFTQKGNLLRHIKL
B8: 46F_47R_49E_50I_52G_53A_54C_55F_67L_, Q9UKT9 (peptide)
chain: FRCEICGACFTQKGNLLRHIKL
B9: 46F_47V_49E_50I_52G_53A_54C_55F_67L_, Q9UKT9 (peptide)
chain: FVCEICGACFTQKGNLLRHIKL
B10: 46F_47Q_49E_50I_52G_53A_54C_55F_67L_, Q9UKT9 (peptide)
chain: FQCEICGACFTQKGNLLRHIKL
B11: 46F_47Y_49E_50I_52G_53A_54C_55F_67L_, Q9UKT9 (peptide)
chain: FYCEICGACFTQKGNLLRHIKL
B12: 46F_47E_49E_50I_52G_53A_54C_55F_67L_, Q9UKT9 (peptide)
chain: FECEICGACFTQKGNLLRHIKL
B13: 46F_47D_49E_50I_52G_53A_54C_55F_67L_, Q9UKT9 (peptide)
chain: FDCEICGACFTQKGNLLRHIKL
B14: 46F_47K_49E_50I_52G_53A_54C_55F_67L_, Q9UKT9 (peptide)
chain: FKCEICGACFTQKGNLLRHIKL
B15: 46F_47S_49E_50I_52G_53A_54C_55F_67L_, Q9UKT9 (peptide)
chain: FSCEICGACFTQKGNLLRHIKL
B16: 46F_47C_49E_50I_52G_53A_54C_55F_67L_, Q9UKT9 (peptide)
chain: FCCEICGACFTQKGNLLRHIKL
B17: 46F_47M_49E_50I_52G_53A_54C_55F_67L_, Q9UKT9 (peptide)
chain: FMCEICGACFTQKGNLLRHIKL
B18: 46F_47T_49E_50I_52G_53A_54C_55F_67L_, Q9UKT9 (peptide)
chain: FTCEICGACFTQKGNLLRHIKL
B19: 46F_47G_49E_50I_52G_53A_54C_55F_67L_, Q9UKT9 (peptide)
chain: FGCEICGACFTQKGNLLRHIKL

Target: T1, CRBN, Q96SW2
Assay: log2 fold change of degron read counts, EGFP-low vs EGFP+ sorted cells (limma voom), compound-induced degradation; higher = more compound-induced degradation of the degron-EGFP fusion; degrons are variants of IKZF1/3 zinc finger 2; compound dose not given here
Settings: Jurkat, 18 h
Procedure: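 Pooled library of 8380 IKZF3 ZF2 degron mutants (positions 146-167 varied within the IKZF3 130-189 degron; only the varied core is printed, flanks not printed) fused to EGFP with IRES-mCherry, lentivirally expressed in Jurkat cells. mCherry+ cells were treated with one IMiD compound for 18 h (dose not stated) and FACS-sorted into EGFP-low and EGFP+ populations. Degron sequences were counted by NGS, and log2FC (EGFP-low vs EGFP+) was estimated by limma voom over 3 biological replicates.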

[1] = compound: compound 19 (5-tert-butyl-thalidomide)
[2] = compound: compound 22 (5-morpholino-thalidomide)
[3] = compound: compound 33 (diphenyl IMiD analogue)
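Note: pooled lentiviral library of zinc finger degron-EGFP fusions in mCherry-positive Jurkat cells, FACS-sorted after compound exposure, with degron abundance counted by next-generation sequencing.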

Row | Sequence | log2 fold change of degron read counts [1] | log2 fold change of degron read counts [2] | log2 fold change of degron read counts [3] | log2 fold change of degron read counts (compound: thalidomide)
1 | B1 | -2.11 | -2.37 | -1.67 | -1.19
2 | B2 | -2.87 | -2.47 | -2.42 | -2.11
3 | B3 | -0.956 | -2.31 | -1.15 | -0.202
4 | B4 | -1.67 | -1.16 | 1.5 | -0.932
5 | B5 | 1.16 | 1.39 | 0.659 | -0.53
6 | B6 | -0.98 | -1.42 | -1.2 | -0.959
7 | B7 | -0.184 | -2.36 | -1.35 | -2.07
8 | B8 | 0.0911 | -0.251 | 1.83 | 1.53
9 | B9 | 0.542 | 1.78 | 2.28 | 2.75
10 | B10 | 1.23 | 3.08 | 2.71 | 3.48
11 | B11 | 3.73 | 3.6 | 2.92 | 1.43
12 | B12 | 0.505 | -1.14 | 1.9 | 2.35
13 | B13 | 1.52 | -0.309 | 0.629 | 0.633
14 | B14 | -0.172 | -3.02 | -3.63 | -0.785
15 | B15 | 3.31 | 2.47 | 2.56 | 1.4
16 | B16 | 2.78 | 2.06 | 2.71 | 2.24
17 | B17 | 0.319 | 0.12 | 2.53 | 1.09
18 | B18 | 1.77 | 2.36 | 2.49 | 2.86
19 | B19 | 3.4 | 2.93 | 2.06 | 1.14
